Compound activity deposited in PubChem by DiRusso Lab, Biochemistry Department, University of Nebraska.
Only a selection was taken, and hits are over-represented in it overall.
Chlamy TAG – inducers of TAG accumulation in Chlamydomonas, primary screen, qHTS, Chlamydomonas reinhardtii; Nile Red fluorescence, 72 h; calls only at 10 µM (by protocol); 44,000 tested, 0.84% active; AID 1159537, 2015; call rule not given here;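 note: hits raise Nile Red signal meaning more stored TAG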
Numbers without * were called inactive; i = inactive; + = active, no number.

SMILES | Chlamy TAG
CCCC(=O)Nc1cccc(NC(=O)c2ccc(OC(C)C)cc2)c1 | i
Brc1ccc(CN2CCN(c3ccccn3)CC2)cc1 | i
Cc1cc(Br)ccc1OCCN1CCN(C)CC1 | i
CN(C)C(=O)CSc1nnc(-c2ccc(Cl)cc2Cl)n1N | i
Cc1cccc(N(CC(=O)Nc2ccc3c(c2)OCO3)S(C)(=O)=O)c1 | i
CCOc1ccc(C(=O)NCCC(=O)O)cc1 | i
Cc1ccc(CN2CCC(C(=O)N3CCN(c4cccc(C)c4C)CC3)CC2)o1 | i
COc1cc2c(cc1OC)CN(Cc1cccc(F)c1)CC2 | i
O=[N+]([O-])c1cccc(CN2CCN(C3CCCC3)CC2)c1 | i
Clc1ccc(OCCOCCN2CCOCC2)cc1Cl | i
COc1cc(C(=O)Nc2ccc(S(=O)(=O)Nc3ncccn3)cc2)cc(OC)c1OC | +
Cc1cc(=O)[nH]c(N2CCOCC2)n1 | i
O=C(COc1ccccc1)N1CCCCC1 | i
Cc1ccc(CN2CCC(C(=O)NCc3ccccc3Cl)CC2)cc1 | +
Cc1ccc(-c2nnc(-c3ccccc3Cl)o2)cc1 | i
O=c1[nH]c(CSc2nnc(-c3ccncc3)n2-c2ccccc2)nc2ccccc12 | i
O=C(Nc1scc(-c2cccs2)c1C(=O)O)c1cccs1 | i
COc1ccccc1N1CCN(C2CCN(C3CC4CCC3C4)CC2)CC1 (stereo unspecified) | i
C/C(=C\c1ccccc1)CN1CCOCC1 | i
CC1CCCN(CCCOc2ccc([N+](=O)[O-])cc2)C1 (stereo unspecified) | i
COc1cc(CN2CCN(C/C=C/c3ccccc3)CC2)cc(OC)c1OC | i
NNC(=O)c1n[nH]c2c1CCC2 | i
O=C(Nc1c(C(=O)N2CCCC2)cnn1-c1ccccc1)c1ccc(F)cc1 | i
Cc1ccc(Oc2ccc(NC(=O)c3ccccc3[N+](=O)[O-])cc2)cc1 | i
Fc1ccccc1CSC1=NCCN1 | +
SMILES | Chlamy TAG
C=CCc1ccccc1OCC(O)CN1CCC(C)CC1 (stereo unspecified) | i
COCCNS(=O)(=O)c1cccc([N+](=O)[O-])c1 | i
CN(Cc1ccc([N+](=O)[O-])cc1)C1CCCCC1 | +
Cc1ccc2nc(-c3cccc([N+](=O)[O-])c3)cc(C(=O)O)c2c1 | i
Nc1cc(NC(=O)C23CC4CC(CC(C4)C2)C3)cc(Oc2ccccc2)c1 | i
CN1CCN(c2nc(/C=C/c3ccccc3)nc3ccccc23)CC1 | i
CC(C)NCC(=O)NC12CC3CC(CC(C3)C1)C2 | +
O=C(C1COc2ccccc2O1)N1CCN(Cc2ccccc2)CC1 (stereo unspecified) | +
CCOc1ccccc1N1CCN(C(=O)C2CCN(CC3CCCCC3)CC2)CC1 | i
Cc1ccccc1CSCCNS(=O)(=O)c1ccccc1[N+](=O)[O-] | i
C=CCc1cc(C)ccc1OCCCCN1CCOCC1 | i
CC(Cc1ccccc1)NC(=O)CC(c1ccccc1)c1ccccc1 (stereo unspecified) | i
COc1ccc(N2CCN(Cc3cccnc3)CC2)cc1 | i
COc1cc(Cl)c(S(=O)(=O)NCCCN2CCOCC2)cc1Cl | +
O=C(Nc1ccccc1C(=O)NCCc1ccccc1)c1ccncc1 | i
CCc1ccc(OCC(=O)Nc2cccnc2)cc1 | i
OC(Cc1ccccc1)c1ccccc1 (stereo unspecified) | i
CN1CCCN(Cc2cccc(Oc3ccccc3)c2)CC1 | +
Clc1ccc(CN2CCCCCC2)cc1 | +
COc1ccc(N2CCN(Cc3cc(OC)cc(OC)c3)CC2)cc1 | i
COc1ccc(CN2CCC(C(=O)N3CCN(c4cccc(C)c4C)CC3)CC2)cc1 | i
O=C(Nc1ccc(S(=O)(=O)N2CCCCC2)cc1)c1cccc([N+](=O)[O-])c1 | i
C=CCc1cc(C)ccc1OCCN1CCN(C)CC1 | i
c1ccc(CN2CCC(N3CCN(Cc4ccccn4)CC3)CC2)cc1 | i
COc1cc(C(=O)N2CCCCCC2)c([N+](=O)[O-])cc1OC | i
SMILES | Chlamy TAG
N#CC1=C(N)SC(N)=C(C#N)C1 | i
COc1cccc(CN2CCN(Cc3ccc(F)cc3)CC2)c1OC | +
O=C(O)C1CCCCC1C(=O)Nc1cc(Cl)cc(Cl)c1 (stereo unspecified) | i
Cc1ccc(C(=O)Nc2ccccc2C(=O)NC(C)C)cc1[N+](=O)[O-] | +
Cc1ccc(OCC(O)CN(C)C)cc1 (stereo unspecified) | i
COc1ccc(C(=O)N2CCN(Cc3ccncc3)CC2)cc1 | i
O=C(CN1CCCCCC1)Nc1cccc2c1OCO2 | i
C(=C\c1ccccc1)/CN1CCN(C2CCN(CCc3ccccc3)CC2)CC1 | i
COc1ccc(CNCc2ccc(C)cc2C)cc1 | i
Cc1ccc(S(=O)(=O)N2CCC(N3CCCCC3)CC2)cc1 | i
O=[N+]([O-])c1cccc(-c2nnc(-c3cccc(S(=O)(=O)N4CCCCC4)c3)o2)c1 | i
C=CCc1cccc(OC)c1OCCCN1CCN(C)CC1 | i
O=c1cc(C(F)F)oc2ccc(Cl)cc12 | i
